Screening results deposited in PubChem by Broad Institute.
The sample as a whole holds a higher share of hits than the screen did.
U2OS ROS induce = cancer cell ROS induction; ROS induction (% of piperlongumine), % at 10 µM; U2OS ROS induction, H2DCF-DA fluorescence; 2% of 46,000 active; in the data active means ROS induction above about 79%, passing the limit was not always enough;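 further: 0% = DMSO vehicle median and 100% = reference compound median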
* = called active by the depositor.

SMILES | U2OS ROS induce
C[C@@H]1CCCCO[C@@H](CN(C)C(=O)Nc2ccc(C(F)(F)F)cc2)[C@@H](C)CN([C@H](C)CO)C(=O)c2cc(NS(=O)(=O)c3ccc(F)cc3)ccc2O1 | 82*
O=C(Nc1ccccc1N1CCOCC1)c1ccccc1 | -9
C=CCNC(=O)[C@@H]1[C@H]2C(=O)O[C@H](c3ccccc3)[C@H](c3ccccc3)N2[C@H](c2ccccc2OCCO)[C@@]12C(=O)Nc1ccc(C#CCC(C(=O)OC)C(=O)OC)cc12 | 192*
C[C@H]1CN([C@@H](C)CO)C(=O)c2cc(NC(=O)Nc3ccc4c(c3)OCO4)ccc2O[C@H]1CN(C)Cc1ccc(C(F)(F)F)cc1 | 34
O=C(Nc1cccnc1)C1c2ccccc2Oc2ccccc21 | -7
COC(=O)c1ccccc1NC(=O)COc1ccc([N+](=O)[O-])c(C)c1 | 138*
CC(C)(Oc1ccc(Cl)cc1)C(=O)Nc1ccccc1-c1nc2ccccc2s1 | 0
O=C(CCCC1=NS(=O)(=O)c2ccccc2N1)N1CCCCCC1 | -5
C[C@H](CO)N1C[C@H](C)[C@H](CN(C)C(=O)Nc2ccccc2)Oc2ncc(C#Cc3cccc(F)c3)cc2C1=O | 3
Cc1ccc(C(=O)Nc2cccc(C(F)(F)F)c2)cc1 | -13
O=C(c1ccccc1)N1Cc2ccccc2C[C@@]2(N=C(c3ccc(OCCCO)cc3)O[C@H]2c2ccccc2)C1=O | 67
Nc1ncnc2c1ncn2C1OC(CO)[C@H](O)[C@@H]1S (stereo partly specified) | 0
CCOC(=O)c1nnn2c1nc(N(Cc1ccccc1)Cc1ccccc1)c1ccccc12 | 173*
CC(NC(=O)c1ccccc1C(=O)O)C12CC3CC(CC(C3)C1)C2 (stereo unspecified) | 4
COc1ccc(CCNC(=O)CSc2ncnc3c2nnn3Cc2ccccc2)cc1OC | 11
O=C(NCc1ccccc1)C(Cc1ccccc1)NS(=O)(=O)c1ccc(Br)cc1 (stereo unspecified) | -2
COc1ccc(CN(C)C[C@@H]2Oc3ccc(NC(=O)Nc4ccc(OC)cc4)cc3CC(=O)N([C@H](C)CO)C[C@@H]2C)cc1 | -15
C=C1C(=O)O[C@@H]2/C=C(\CO)CCC/C(C)=C/[C@H](O)C12 (stereo partly specified) | 45
CCC(=O)Nc1ccc(C#N)cc1 | -12
O=C1Nc2ccccc2C(O)(C(=O)NC2CC2)N1c1ccccc1 (stereo unspecified) | -19
COc1ccc(NC(=O)N(C)C[C@H]2Oc3ccc(NC(=O)Cc4cn(C)c5ccccc45)cc3C(=O)N([C@@H](C)CO)C[C@@H]2C)cc1 | -6
CC(C)c1ccc(NCC(O)COc2ccc(Cl)c(Cl)c2)cc1 (stereo unspecified) | 4
C=CCN1C(=O)C2C3C=CC(C3)C2C1=O (stereo unspecified) | -1
O=c1cc(-c2ccccc2)oc2cc(O)cc(O)c12 | 6
COc1cccc(NC(N)=O)c1 | -5
SMILES | U2OS ROS induce
C[C@H](CO)N1C[C@H](C)[C@@H](CN(C)Cc2ccc(C(F)(F)F)cc2)Oc2ccc(NC(=O)Nc3ccc4c(c3)OCO4)cc2C1=O | 5
CCOC(=O)c1cnc2ccc(OCC)cc2c1NC(C)CC (stereo unspecified) | 42
CC1=CC2OC3[C@H](O)C[C@](C)([C@@]2(CO)CC1=O)[C@]31CO1 (stereo partly specified) | -9
CCN1CNC(=S)N(C2CCCCC2)C1 | -8
N#Cc1ccccc1NC(=O)CN1C(=O)c2ccccc2C1=O | -9
[N-]=[N+]=NCc1ccccc1C[C@@]1(C(=O)N2CCCCC2)N=C(c2ccc(OCCCO)cc2)O[C@@H]1c1ccccc1 | 53
NC1=NC(=Nc2cccc(C(F)(F)F)c2)c2ccccc21 | 12
O=C(NC1CCCC1)c1cc(-c2ccc(F)cc2)no1 | 8
COc1ccc(C(C)(C)C)cc1S(=O)(=O)NCC1CCCO1 (stereo unspecified) | 8
Cc1oc(-c2ccccc2)nc1Cn1c(SCc2cccc(Cl)c2)nc2ccncc21 | 15
CCC1(c2ccccc2)NC(=S)N(c2ccccc2)N1 (stereo unspecified) | -7
COc1ccc(CN(C)C[C@H]2Oc3ccc(NC(=O)Cc4cn(C)c5ccccc45)cc3C(=O)N([C@H](C)CO)C[C@@H]2C)cc1 | 185*
CCc1cccc(C)c1NC(=O)c1ccc(C(=O)Nc2c(C)cccc2CC)cc1 | -8
CN(/N=C/c1ccncc1)C1=NCCN1 | -11
C[C@H](CO)N1C[C@H](C)[C@H](CN(C)Cc2ccc(C(=O)Nc3ccccc3N)cc2)Oc2ccc(NC(=O)Cc3cn(C)c4ccccc34)cc2CC1=O | 23
COc1cc2c(cc1OC)CN(C(=O)[C@@H]1[C@H]3C(=O)O[C@H](c4ccccc4)[C@H](c4ccccc4)N3[C@H](c3ccccc3OCCO)[C@@]13C(=O)Nc1ccc(C#CCNC(N)=O)cc13)CC2 | 18
COc1ccc(NC(=O)CSc2nc3scc(C)c3c(=O)[nH]2)cc1 | 91*
CCN1C(=O)/C(=C\c2ccsc2)SC1=S | 9
COc1ccc(-n2c(N)c(-c3nc4ccccc4s3)c3nc(C#N)c(C#N)nc32)cc1 | 153*
Cc1cc(C)c(Cn2c(S(=O)(=O)Cc3ccccc3)nc3ccccc32)c(C)c1 | -5
Cc1ccc(S(=O)(=O)N(C)C[C@H]2OCCCC[C@@H](C)Oc3ccc(NS(=O)(=O)c4c(C)noc4C)cc3C(=O)N([C@H](C)CO)C[C@@H]2C)cc1 | 4
CC1(C)CC(=O)C(C(NC(=O)c2ccccc2)(C(F)(F)F)C(F)(F)F)C(=O)C1 | -11
CC(C)(C)c1ccc2c(c1)c1c3n2CCN(CCC#N)C3CCC1 (stereo unspecified) | -10
CCOc1ccc2c3c(c(=O)oc2c1C)CCC3 | 22
CCOc1ccc([C@H]2[C@@H]3CN(Cc4ccccc4)CC=C3C(C#N)=C(N)C2(C#N)C#N)cc1 | 48
SMILES | U2OS ROS induce
C[C@@H]1CCCCO[C@H](CN(C)C(=O)c2ccncc2)[C@@H](C)CN([C@H](C)CO)C(=O)c2cc(NC(=O)NC3CCCCC3)ccc2O1 | 123*
COc1cc(-c2nnc(SCC(=O)c3ccc(Cl)cc3)n2-c2ccccc2)cc(OC)c1OC | 0
COc1ccccc1NC(=O)C(NC(=O)c1ccccc1NC(=O)c1ccccc1)C(C)C (stereo unspecified) | 97*
COc1ccc(-c2csc(-c3ccc(OC)cc3)n2)cc1 | -14
C[C@@H]1CCCCO[C@@H](CN(C)CC2CC2)[C@@H](C)CN([C@H](C)CO)C(=O)c2cc(NS(=O)(=O)c3ccc(F)cc3)ccc2O1 | 12
O=C(Sc1ccc(Cl)cc1)c1ccco1 | 19
CCCC1c2ccsc2CCN1C(=O)c1ccc(Cl)cc1 (stereo unspecified) | 9
CCCNC(=O)c1ccccc1Br | -7
